Screens deposited in PubChem BioAssay by University of Kansas High Throughput Screening Laboratory.
The sample as a whole holds a higher share of hits than the screen did.
Pf apPOL inh: Pf-apPOL inhibitors, biochemical, fluorescence. Plasmodium falciparum apicoplast DNA polymerase (apPOL). hit rate 0.25% among 210,000. Recombinant Pf-apPOL, molecular beacon fluorescence, 1.5 h. AID 1794808, 2022. inhibition, % at 10 µM
mHTT CaM bind: mutant huntingtin-calmodulin interaction inhibitors – biochemical, AlphaScreen, primary screen; P42858; AlphaScreen His-mHTT/GST-CaM binding, luminescence; inhibition, % at 15 µM; hit rate 3.6% among 190,000; AID 1671202, 2021
Large screens that a line does not name were inactive. Cut-off read from the data, not from the text of the source: active = inhibition above about 50%; inactive = the rest.

Cc1ccc(S(=O)(=O)NCCC2CCN(C(=O)c3ccc(F)cc3)CC2)cc1C	none
O=C1CC(N2CCC(Cc3ccccc3)CC2)C(=O)N1c1ccccc1 (centres undefined)	none
O=C1C(Br)=C(Br)C(=O)C(Br)=C1Br	mHTT CaM bind 81.0
COc1cc(C)c(CNc2cc(C)ccc2OC)cc1C	mHTT CaM bind 89
COc1cccc(C(=O)Nc2c3c(nn2-c2cccc(C)c2)CSC3)c1	mHTT CaM bind 53
CC(=O)Nc1ccc(NC2=CC(=NS(=O)(=O)c3ccccc3)c3ccccc3C2=O)cc1	mHTT CaM bind 71
Cn1c(=O)oc2ccc(S(=O)(=O)Nc3ccc4c(c3)n(C)c(=O)n4C)cc21	none (no result: Pf apPOL inh)
Cc1ccc2nc(-c3ccc(NC(=O)c4cccs4)cc3)sc2c1	none
O=C(CNC(=O)c1cc(Cl)cc(Cl)c1)Nc1ccc(F)cc1	none
O=C(NCCN1CCN(Cc2ccccc2)CC1)C1(n2cccc2)CCCCC1	none
COc1ccc(C2CC(c3ccc(Br)cc3)Nc3ncnn32)c(OC)c1 (centres undefined)	mHTT CaM bind 57.0
NC(=O)c1cccc2c1NC(C(=O)O)C1CC=CC21 (centres undefined)	mHTT CaM bind 71.3
O=C1c2[nH]nc(-c3ccccc3)c2C(c2ccccc2[N+](=O)[O-])N1c1ccccc1 (centres undefined)	mHTT CaM bind 59.0
Oc1ccc(Cl)cc1C1=NC2(CCNCC2)NC(c2ccccc2O)C1 (centres undefined)	mHTT CaM bind 100
Cc1ccccc1NCC(O)Cn1c(C)c(C)c2ccccc21 (centres undefined)	mHTT CaM bind 96
CN(C)CCNC(=O)c1ccc(NC(=O)C2CC2)cc1N1CCCCCC1	none
CN(C)CCCN(C(=O)c1cccc(C(F)(F)F)c1)c1nc2ccc(F)cc2s1	mHTT CaM bind 55
CCCn1cc2c3c(cccc31)CN(C(=O)Nc1cc(OC)ccc1OC)CC2	mHTT CaM bind 72.7
CC1(C)S[C@@H]2[C@H](NC(=O)COc3ccccc3)C(=O)N2[C@H]1C(=O)OCc1cccc2cccnc12	mHTT CaM bind 51
CCOc1ccc2noc3c2c1C(=O)c1ccccc1-3	none
O=C(NCC1CCCCC1)C1CCc2sc(C(=O)N3CCCC3)cc2C1 (centres undefined)	none
Cc1ccc(-c2nnc(N3CCC(C(=O)NC(C)C)CC3)o2)cc1	none
CCc1c(O)nc2ccccn2c1=O	Pf apPOL inh 73
CC(=O)c1c(-c2ccccc2)[nH]n(-c2nc3ccccc3s2)c1=O	none
COc1cccc(C(=O)NC(c2ccc([N+](=O)[O-])cc2)c2cc(Cl)c3cccnc3c2O)c1 (centres undefined)	none
Cc1cccc(CC(=O)N2CCN(c3nc4ccncc4n(CC(C)C)c3=O)CC2)c1	none
CCOc1ccc(-c2nn(-c3ccccc3)cc2C2NC(=O)NC2=O)cc1 (centres undefined)	none
COc1cc2c(c(OC)c1[N+](=O)[O-])C=CC1(O2)N(C)c2ccccc2C1(C)C (centres undefined)	none
COc1ccc(C(=O)N2CCC(n3c(-c4ccco4)nc4cccnc43)C2)cc1 (centres undefined)	none
COc1ccc(-c2nc3cccnc3n2C2CCN(C(=O)NC(C)C)C2)cc1 (centres undefined)	none
N#CC(C#N)C(C#N)(C#N)C1CCC/C(=C\c2ccco2)C1=O (centres undefined)	mHTT CaM bind 99
O=Cc1ccc(-c2ccccc2[N+](=O)[O-])o1	none
COc1ccc(C2=NN(C(=O)CN3CCOCC3)C(c3ccccc3Cl)C2)cc1 (centres undefined)	none
COc1ccc(C2CC(=O)Oc3c(C(CCN4CCCC(C)C4)c4ccc(N(C)C)cc4)c(OC)cc(OC)c32)cc1 (centres undefined)	mHTT CaM bind 100.8
C=CCc1cccc(OC)c1OCCOCCN1CCCC1	none
COc1cc2c(cc1OC)C(C(=O)Nc1cc(C)ccn1)C1c3ccccc3CCN1C2=O (centres undefined)	mHTT CaM bind 69
CCC(=O)N1CCN(c2nc3c(c(=O)[nH]c(=O)n3C)n2CC)CC1	none
O=C(NC1CCc2[nH]c3ccc(Br)cc3c2C1)C1CC=CCC1 (centres undefined)	mHTT CaM bind 98
O=C(CC1Sc2ccccc2NC1=O)Nc1ccc(C(F)(F)F)cc1 (centres undefined)	none
Cc1cc(-c2ccccc2)cnn1	none (no result: mHTT CaM bind)
CCCC(=O)NC(c1ccccc1)c1ccccc1	none
Cc1ccc(-c2noc(C3CCCN3S(=O)(=O)c3ccc4c(c3)CCCC4)n2)cc1 (centres undefined)	none
CC(C)(C)C1CCc2c(sc3c2C(=O)NC(c2ccc(O)c([N+](=O)[O-])c2)N3)C1 (centres undefined)	mHTT CaM bind 59.0
COc1ccccc1-c1noc(C2CCCN2C(=O)NCc2ccccc2)n1 (centres undefined)	none
Cc1cc(C)cc(S(=O)(=O)N2CCCC(C)(C(=O)NCc3ccc(F)cc3)C2)c1 (centres undefined)	mHTT CaM bind 52
COc1ccc(NC(=O)Cn2c(C)nc3sc4c(c3c2=O)CCCC4)cc1Cl	none
CCCN1C(=O)CN(C2CCCCC2)C(=O)C1c1ccc(OCC)c(OC)c1 (centres undefined)	none
CN(N=CC=NNc1ccccc1)c1ccc(Cl)cc1[N+](=O)[O-]	none (no result: mHTT CaM bind)
Cc1ccc(C(=O)N2CC(=O)Nc3ccc(Br)cc3C2c2ccccc2)cc1C (centres undefined)	mHTT CaM bind 98.0
O=C(CN1CCC(c2nc(-c3cccs3)no2)CC1)NCc1ccc(F)cc1	none
COc1cccc(-c2nc(C3CCN(C(=O)c4cccc(C(F)(F)F)c4)CC3)no2)c1	none
CC(C)c1ccc(N2CCN(C(=O)c3cccs3)C(C)C2=O)cc1 (centres undefined)	none
Cc1cc(C)n(Cc2ccc(F)c(F)c2)c1C(=O)NCc1cccnc1	none
COc1ccc(CNC(=O)C2CCN(c3cncnc3N(C)C)CC2)cc1OC	none
O=C(C1CCC(CNS(=O)(=O)c2ccc(Br)s2)CC1)N1CCCCCC1 (centres undefined)	none
CCc1ccccc1NC(=O)CC1SC(=N)NC1=O (centres undefined)	none
COc1ncc(C(=O)NCc2ccc(C(F)(F)F)cc2)cn1	none
CCOc1ccc(NS(=O)(=O)c2ccc3[nH]c4c(c3c2)CCCC4)cc1	mHTT CaM bind 91
COc1ccc(C2CC(c3ccc(OC)c(OC)c3)=NN2C(C)=O)cc1 (centres undefined)	none
Cc1ccc(C2CC(c3ccc(Br)cc3)Nc3nnnn32)c(C)c1 (centres undefined)	none
CN(C)S(=O)(=O)N1CCCC2(C1)Nc1ccccc1NC2=NCc1ccccc1 (centres undefined)	mHTT CaM bind 54
CC(C)C(=O)OCCCN1C(=O)CCC12CCC(c1ccccc1)CC2 (centres undefined)	mHTT CaM bind 70
CC1(C)CC(=O)C2=C(C1)Nc1nc(SCc3ccccc3F)nn1C2c1ccncc1 (centres undefined)	none
COc1cccc2c1NC(c1ccc([N+](=O)[O-])cc1)C1CC=CC21 (centres undefined)	mHTT CaM bind 70
Cc1ccc(OCC(=O)N2CCN(c3nc(CN4CCCCC4)cs3)CC2)cc1	none
O=C(NCC1CCCO1)C(=O)NCC1COC2(CCCCC2)O1 (centres undefined)	none
Cc1cc(N2CCC(C(=O)NCc3cccc(C(F)(F)F)c3)C2=O)ccc1Cl (centres undefined)	none
CCCC(=O)NC(c1ccc(F)cc1)c1ccc2cccnc2c1O (centres undefined)	mHTT CaM bind 100
Cc1nc2c(C(=O)NCCc3ccccc3)cnn2c(C)c1Cc1ccc(Cl)cc1	none
O=C(Nc1ccc(Oc2ccc(Cl)cc2)cc1)C(Cl)(Cl)Cl	none
C[C@@]12CCC=C[C@H]1[C@H](c1cccc([N+](=O)[O-])c1)N(Cc1ccccc1)C2=O	none
O=S(=O)(Nc1ccc2c(c1)oc1ccccc12)c1ccc2ccccc2c1	mHTT CaM bind 77 (no result: Pf apPOL inh)
CCC(=O)Nc1nc(C)c(-c2csc(Nc3cccc(C(C)=O)c3)n2)s1	none
COc1ccccc1C(=O)N1CCCN(C2CCN(Cc3ccc(F)cc3)C2=O)CC1 (centres undefined)	none
Cc1c(Cl)cccc1Nc1nc(-c2ccccn2)cs1	mHTT CaM bind 100.0
O=C(Cn1cnc2ccccc2c1=O)NCCO	none
O=C(Cc1ccccc1F)N1CCc2[nH]cnc2C1c1ccccc1 (centres undefined)	none
Oc1ccc(/C=C/c2ccc3cccc(O)c3n2)cc1Br	mHTT CaM bind 62.0
